{"source": "PubChem BioAssay (NCATS)", "note": "Results filed as inconclusive are left out. Values without a mark were called inactive. Calls of active or inactive are those of the source. Calls come from the whole dose curve. % is set by controls: 0 for no effect and ±100 for the full control effect.", "data": [{"molecular_target": "Nucleoprotein (Lymphocytic choriomeningitis virus (strain Armstrong)) (UniProt P09992)", "sequence (P09992 whole entry, looked up)": "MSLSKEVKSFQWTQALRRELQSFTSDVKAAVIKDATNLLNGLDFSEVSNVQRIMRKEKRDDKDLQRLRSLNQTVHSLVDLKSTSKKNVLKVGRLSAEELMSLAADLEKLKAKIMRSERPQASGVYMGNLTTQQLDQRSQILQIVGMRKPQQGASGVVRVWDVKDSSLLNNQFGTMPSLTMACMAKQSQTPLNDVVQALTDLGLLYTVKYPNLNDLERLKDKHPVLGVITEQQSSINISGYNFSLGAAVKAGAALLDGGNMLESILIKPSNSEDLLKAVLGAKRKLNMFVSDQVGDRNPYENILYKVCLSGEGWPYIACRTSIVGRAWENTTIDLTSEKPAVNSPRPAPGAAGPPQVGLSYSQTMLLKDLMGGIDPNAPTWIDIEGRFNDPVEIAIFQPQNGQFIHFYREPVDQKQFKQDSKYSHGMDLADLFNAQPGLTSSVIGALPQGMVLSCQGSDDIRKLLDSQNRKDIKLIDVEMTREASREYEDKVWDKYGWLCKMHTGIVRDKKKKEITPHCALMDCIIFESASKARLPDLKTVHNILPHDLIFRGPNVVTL", "experiment": "qHTS for Inhibitors of the Functional Ribonucleoprotein Complex (vRNP) of Lymphocytic Choriomeningitis Arenaviruses (LCMV): LCMV Primary Screen - GLuc reporter signal (AID 1347086); note: nearly all actives have a fitted effect of over 70% in size", "settings": "LCMV minigenome vRNP cell assay, Gaussia luciferase reporter; series mostly up to 57.5 µM; activity change, negative = inhibition: at the top concentration", "values": [{"smiles": "O=C(NN1CCCC1)NS(=O)(=O)c1ccc(Cl)cc1", "activity change, negative = inhibition": "8.99%"}, {"smiles": "Nc1c2c(nc3c1CCC3)CCCC2", "activity change, negative = inhibition": "8.79%"}, {"smiles": "Cc1cccc(CN2CCN(C(c3ccccc3)c3ccc(Cl)cc3)CC2)c1", "note": "(centres undefined)", "activity change, negative = inhibition": "-0.763%"}, {"smiles": "C[C@@H]1CCC[C@H](C)N1CCCC(O)(c1ccccc1)c1ccccn1", "note": "(some centres undefined)", "activity change, negative = inhibition": "5.15%"}, {"smiles": "CCCCN1CCCC1C(=O)Nc1c(C)cc(C)cc1C", "note": "(centres undefined)", "activity change, negative = inhibition": "-6.96%"}, {"smiles": "COc1ccccc1N1CCN(CC(O)COc2cccc3ccccc23)CC1", "note": "(centres undefined)", "Potency": "inactive"}, {"smiles": "CCN(CC)CCOc1ccc(Cc2ccccc2)cc1", "activity change, negative = inhibition": "-35.9%"}, {"smiles": "CC(C)C(=O)Nc1cccc(C2CN3CCSC3=N2)c1", "note": "(centres undefined)", "activity change, negative = inhibition": "-12.9%"}, {"smiles": "C/C=C/c1ccc(O)c(OC)c1", "activity change, negative = inhibition": "-3.21%"}, {"smiles": "COc1ccc2c(c1)c(CC(=O)O)c(C)n2C(=O)c1ccc(Cl)cc1", "Potency": "inactive"}, {"smiles": "CCCCNc1ccc(C(=O)OCCN(CC)CC)cc1", "activity change, negative = inhibition": "11.5%"}, {"smiles": "O=C(O)c1cn(-c2ccc(F)cc2)c2cc(N3CCNCC3)c(F)cc2c1=O", "Potency": "inactive"}, {"smiles": "COC(=O)[C@H]1[C@H]2C[C@@H]3c4[nH]c5cc(OC)ccc5c4CCN3C[C@H]2C[C@@H](OC(=O)COc2ccc(OC)cc2)[C@@H]1OC", "activity change, negative = inhibition": "4.95%"}, {"smiles": "O=C(COc1ccc(Cl)cc1)N1CCN(Cc2ccc3c(c2)OCO3)CC1", "activity change, negative = inhibition": "1.61%"}, {"smiles": "Cc1ncc([N+](=O)[O-])n1C", "activity change, negative = inhibition": "35%"}, {"smiles": "c1ccc(CCNc2nc(-c3ccccc3)cs2)cc1", "activity change, negative = inhibition": "-38.4%"}, {"smiles": "Cc1cc(N)c2cc(NC(=O)Nc3ccc4nc(C)cc(N)c4c3)ccc2n1", "activity change, negative = inhibition": "14.9%"}, {"smiles": "CCc1cccc2c3c([nH]c12)C(CC)(CC(=O)O)OCC3", "note": "(centres undefined)", "Potency": "inactive"}, {"smiles": "CN(C)CCCN1c2ccccc2Sc2ccccc21", "Potency": "inactive"}, {"smiles": "Cc1c(F)cc2c(=O)c(C(=O)O)cn3c2c1CCC3C", "note": "(centres undefined)", "activity change, negative = inhibition": "7.93%"}, {"smiles": "OC1C(O)C(O)C(O)C(O)C1O", "note": "(centres undefined)", "Potency": "inactive"}, {"smiles": "C[C@@]12CCC[C@H]1[C@@H]1CC[C@H]3C[C@@H](O)CC[C@]3(C)[C@H]1CC2", "activity change, negative = inhibition": "34%"}, {"smiles": "CCOC(=O)C(C#N)=C(c1ccccc1)c1ccccc1", "activity change, negative = inhibition": "-3.23%"}, {"smiles": "CCOC(=O)c1c(N)sc2c1CCN(Cc1ccccc1)C2", "activity change, negative = inhibition": "-15.9%"}, {"smiles": "Cc1cc(C(C)(C)C)cc(C)c1CC1=NCCN1", "Potency": "inactive"}, {"smiles": "CCN(CC)CCOC(=O)C(c1ccccc1)c1ccccc1", "activity change, negative = inhibition": "9.35%"}, {"smiles": "Cc1cn([C@H]2C[C@H](F)[C@@H](CO)O2)c(=O)[nH]c1=O", "activity change, negative = inhibition": "10.4%"}, {"smiles": "CCOC(=O)[C@H](CCc1ccccc1)N[C@H]1CS[C@H](c2cccs2)CN(CC(=O)O)C1=O", "Potency": "inactive"}, {"smiles": "OC(C#CCN1CCCC1)(c1ccccc1)c1ccccc1", "activity change, negative = inhibition": "1.25%"}, {"smiles": "CCC(=O)c1ccc(O)cc1", "activity change, negative = inhibition": "18.5%"}, {"smiles": "CN1Cc2c(N)cccc2C(c2ccccc2)C1", "note": "(centres undefined)", "Potency": "inactive"}, {"smiles": "Nc1ccc(C(=O)N2CC3CC(CN(Cc4ccccc4)C3)C2)cc1", "activity change, negative = inhibition": "14%"}, {"smiles": "Cc1ccc(Cl)c(OCC(O)CNC(C)(C)C)c1", "note": "(centres undefined)", "activity change, negative = inhibition": "3.77%"}, {"smiles": "CCCCOC(=O)CCCCCCCCC(=O)OCCCC", "activity change, negative = inhibition": "23.1%"}, {"smiles": "N#Cc1cc(NC(=O)C(=O)O)c(Cl)c(NC(=O)C(=O)O)c1", "activity change, negative = inhibition": "22%"}, {"smiles": "C/C(=C(\\CCOP(=O)(O)O)SC(=O)c1ccccc1)N(C=O)Cc1cnc(C)nc1N", "activity change, negative = inhibition": "-1.19% [at 5.82 µM]"}, {"smiles": "Cc1cccc(Nc2cc(Cl)nc(SCC(=O)O)n2)c1C", "activity change, negative = inhibition": "-21.5%"}, {"smiles": "O=C1c2cccc(O)c2C(=O)c2c(O)cccc21", "activity change, negative = inhibition": "-2.9%"}, {"smiles": "C=C1C[C@H]2[C@@H]3C=C(C)C4=CC(=O)CC[C@]4(C)[C@H]3CC[C@]2(C)[C@@]1(OC(C)=O)C(C)=O", "activity change, negative = inhibition": "-3.5%"}]}]}
